Data as given in the supplement of paper PMC8728848.
The full list was thinned out, with the strongest signals kept by preference.

B1: cupB6 (Pseudomonas aeruginosa), Q02SP7 (protein)
chain: MSMRLFPGRVSLRRRPGAQARQALVLGLCCLTGGQAWALNEVALNCSFGNGKGLPWRVVNELTSGTAKGTVLFARPVSLFLSYKPQASQEAHELVLGGNWSGVGYPGPYGTVASDVKGIGYRISVDAQDGVKRVIPVDNQPHALDKRVTSFSGSTTSDYLQELVLTVDPGELPAGDLKVTSVSGSATLNLWAVDRLKGEASIGSVLAVPADNYPTGVCRKPYSLIGPASIAIGGGPPPPPIPKKCKVEVGREINVKLGSVALKNFPRVNDTSTERSFDISLSECAALAKPEIAFRDKYVSAQQADPTILSLKSGGAAGFGIVVKNGLDQQRIRFDGTPYPMRRVGDSADLPLSAAYIRIGAEGELKAGVADGAAEFTFTFP
B2: SAG1 (Toxoplasma gondii), P13664 (protein)
chain: MSVSLHHFIISSGFLTSMFPKAVRRAVTAGVFAAPTLMSFLRCGVMASDPPLVANQVVTCPDKKSTAAVILTPTENHFTLKCPKTALTEPPTLAYSPNRQICPAGTTSSCTSKAVTLSSLIPEAEDSWWTGDSASLDTAGIKLTVPIEKFPVTTQTFVVGCIKGDDAQSCMVTVTVQARASSVVNNVARCSYGADSTLGPVKLSAEGPTTMTLVCGKDGVKVPQDNNQYCSGTTLTGCNEKSFKDILPKLTENPWQGNASSDKGATLTIKKEAFPAESKSVIIGCTGGSPEKHHCTVKLEFAGAAGSAKSAAGTASHVSIFAMVIGLIGSIAACVA

Tests used:
Assay in all cases: glycan array binding signal (z-score within array); higher = stronger binding
Conditions in all cases: glycan notation: IUPAC condensed, linker removed
[1] = target: Neu5Ac(a2-3)GalNAc(b1-4)GlcNAc
Procedure, shortened: (§1)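 Glycan array binding is given as a within-array Z-score, which can be read as non-binding when negative. The arrays, 3228 of them, came from the Consortium for Functional Glycomics database and were retained only where the protein sequence was available. Z-scores were averaged across arrays of the same protein sequence at different concentrations or buffers and across linkers.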

[2] = target: Neu5Ac(a2-6)Gal(b1-4)GlcNAc
Procedure, shortened: as §1

[3] = target: Neu5Ac(a2-6)Gal(b1-4)GlcNAc(b1-2)Man(a1-3)Man(b1-4)GlcNAc(b1-4)GlcNAc
Procedure, shortened: as §1

[4] = target: Neu5Ac(a2-6)Gal(b1-4)GlcNAc(b1-2)Man(a1-3)[Man(a1-6)]Man(b1-4)GlcNAc(b1-4)GlcNAc
Procedure, shortened: as §1

[5] = target: Neu5Ac(a2-6)Gal(b1-4)GlcNAc(b1-2)Man(a1-6)[Man(a1-3)]Man(b1-4)GlcNAc(b1-4)GlcNAc
Procedure, shortened: as §1

Neu5Ac(a2-8)Neu5Ac = target: Neu5Ac(a2-8)Neu5Ac
Procedure, shortened: as §1

[6] = target: Neu5Ac(a2-8)Neu5Ac(a2-8)Neu5Ac(a2-3)[GalNAc(b1-4)]Gal(b1-4)Glc
Procedure, shortened: as §1

[7] = target: Neu5Ac(a2-8)Neu5Ac(a2-8)Neu5Ac(a2-8)Neu5Ac(a2-3)[GalNAc(b1-4)]Gal(b1-4)Glc
Procedure, shortened: as §1

[8] = target: Fuc(a1-2)Gal(b1-3)[Fuc(a1-4)]GlcNAc
Procedure, shortened: as §1

[9] = target: Fuc(a1-2)[Gal(a1-3)]Gal(b1-4)GlcNAc(b1-2)Man(a1-3)[Fuc(a1-2)[Gal(a1-3)]Gal(b1-4)GlcNAc(b1-2)Man(a1-6)]Man(b1-4)GlcNAc(b1-4)GlcNAc
Procedure, shortened: as §1

[10] = target: Fuc(a1-2)[GalNAc(a1-3)]Gal(b1-3)GlcNAc(b1-2)Man(a1-3)[Fuc(a1-2)[GalNAc(a1-3)]Gal(b1-3)GlcNAc(b1-2)Man(a1-6)]Man(b1-4)GlcNAc(b1-4)GlcNAc
Procedure, shortened: as §1

[11] = target: Fuc(a1-3)[Gal(b1-4)]GlcNAc(b1-2)Man(a1-3)[Fuc(a1-3)[Gal(b1-4)]GlcNAc(b1-2)Man(a1-6)]Man(b1-4)GlcNAc(b1-4)GlcNAc
Procedure, shortened: as §1

[12] = target: Fuc(a1-3)[Gal(b1-4)]GlcNAc(b1-3)Gal(b1-3)[Fuc(a1-4)]GlcNAc
Procedure, shortened: as §1

[13] = target: Gal(a1-3)Gal(b1-3)GlcNAc(b1-2)Man(a1-3)[Gal(a1-3)Gal(b1-3)GlcNAc(b1-2)Man(a1-6)]Man(b1-4)GlcNAc(b1-4)GlcNAc
Procedure, shortened: as §1

[14] = target: Gal(b1-3)[GlcNAc(b1-6)]GalNAc
Procedure, shortened: as §1

[15] = target: Gal(b1-4)GlcNAc(a1-6)Gal(b1-4)GlcNAc
Procedure, shortened: as §1

[16] = target: Gal3S(b1-3)[Fuc(a1-4)]GlcNAc
Procedure, shortened: as §1

Gal6S(b1-4)Glc = target: Gal6S(b1-4)Glc
Procedure, shortened: as §1

GalNAc(a1-3)Gal = target: GalNAc(a1-3)Gal
Procedure, shortened: as §1

[17] = target: GlcNAc(a1-4)Gal(b1-4)GlcNAc(b1-3)Gal(b1-4)GlcNAc(b1-3)Gal(b1-4)GlcNAc
Procedure, shortened: as §1

[18] = target: GlcNAc(a1-4)Gal(b1-4)GlcNAc(b1-3)Gal(b1-4)[Fuc(a1-3)]GlcNAc(b1-3)Gal(b1-4)[Fuc(a1-3)]GlcNAc
Procedure, shortened: as §1

[19] = target: Man(a1-3)[Man(a1-6)]Man(a1-6)[Man(a1-3)]Man
Procedure, shortened: as §1

[20] = target: Neu5Ac(a2-3)Gal(b1-3)GalNAc(b1-4)[Neu5Ac(a2-3)]Gal(b1-4)Glc
Procedure, shortened: as §1

[21] = target: Neu5Ac(a2-3)Gal(b1-3)GlcNAc
Procedure, shortened: as §1

[22] = target: Neu5Ac(a2-3)Gal(b1-4)GlcNAc(b1-3)Gal(b1-4)GlcNAc(b1-3)Gal(b1-4)GlcNAc
Procedure, shortened: as §1

[23] = target: Neu5Ac(a2-3)Gal(b1-4)GlcNAc(b1-3)Gal(b1-4)[Fuc(a1-3)]GlcNAc
Procedure, shortened: as §1

[24] = target: Neu5Ac(a2-3)Gal(b1-4)GlcNAc(b1-6)[Neu5Ac(a2-3)Gal(b1-3)]GalNAc
Procedure, shortened: as §1

[25] = target: Neu5Ac(a2-3)Gal(b1-4)[Fuc(a1-3)]GlcNAc(b1-3)GalNAc
Procedure, shortened: as §1

[26] = target: Neu5Ac(a2-3)Gal(b1-4)[Fuc(a1-3)]GlcNAc6S
Procedure, shortened: as §1

[27] = target: Neu5Ac(a2-6)Gal(b1-4)GlcNAc(b1-2)Man(a1-6)[GlcNAc(b1-2)Man(a1-3)]Man(b1-4)GlcNAc(b1-4)GlcNAc
Procedure, shortened: as §1

[28] = target: Neu5Ac(a2-6)GlcNAc(b1-4)GlcNAc(b1-4)GlcNAc
Procedure, shortened: as §1

[29] = target: Neu5Gc(a2-3)Gal(b1-3)[Fuc(a1-4)]GlcNAc
Procedure, shortened: as §1

| Binder | glycan array binding signal (z-score) [1] | glycan array binding signal (z-score) [2] | glycan array binding signal (z-score) [3] | glycan array binding signal (z-score) [4] | glycan array binding signal (z-score) [5] | glycan array binding signal (z-score) (Neu5Ac(a2-8)Neu5Ac) | glycan array binding signal (z-score) [6] | glycan array binding signal (z-score) [7] | glycan array binding signal (z-score) [8] | glycan array binding signal (z-score) [9] | glycan array binding signal (z-score) [10] | glycan array binding signal (z-score) [11] | glycan array binding signal (z-score) [12] | glycan array binding signal (z-score) [13] | glycan array binding signal (z-score) [14] | glycan array binding signal (z-score) [15] | glycan array binding signal (z-score) [16] | glycan array binding signal (z-score) (Gal6S(b1-4)Glc) | glycan array binding signal (z-score) (GalNAc(a1-3)Gal) | glycan array binding signal (z-score) [17] | glycan array binding signal (z-score) [18] | glycan array binding signal (z-score) [19] | glycan array binding signal (z-score) [20] | glycan array binding signal (z-score) [21] | glycan array binding signal (z-score) [22] | glycan array binding signal (z-score) [23] | glycan array binding signal (z-score) [24] | glycan array binding signal (z-score) [25] | glycan array binding signal (z-score) [26] | glycan array binding signal (z-score) [27] | glycan array binding signal (z-score) [28] | glycan array binding signal (z-score) [29] |
| --- | --- | --- | --- | --- | --- | --- | --- | --- | --- | --- | --- | --- | --- | --- | --- | --- | --- | --- | --- | --- | --- | --- | --- | --- | --- | --- | --- | --- | --- | --- | --- | --- |
| B1 | -0.177 | -0.15 | 0.058 | 0.325 | 0.107 | -0.002 | -0.074 | -0.043 |  |  |  |  |  |  |  |  |  |  |  |  |  |  |  |  |  |  |  |  |  |  |  |  |
| B2 |  |  |  |  |  |  |  | -0.241 | 0.139 | 0.615 | -0.505 | 1.86 | -0.232 | 1.47 | -0.229 | -0.386 | 7.52 | -0.579 | -0.761 | 0.265 | 2.24 | -0.442 | 0.728 | 0 | -0.703 | 1.71 | 1.61 | 3.63 | -0.651 | -0.2 | -0.384 | 0.031 |
